Screening results deposited in PubChem BioAssay by National Center for Advancing Translational Sciences (NCATS).
Rows were chosen to be rich in hits. Some 0.69% of all compounds tested hit in one or more screens of this group.
Tb PFK block: T. brucei PFK enzyme inhibition; 0.17% of 330,000 active; AID 485367; Potency, µM (highest dose often 57.5 µM), usual class: inhibitors; O15648; T. brucei PFK, ADP-Glo luminescence; also: nearly all actives have a fitted effect of over 60% in size
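ADP-Glo luminescence quantified ADP after 45 min at room temperature, with 1.25 nM T. brucei PFK, 0.1 mM ATP and 0.5 mM fructose-6-phosphate in pH 8.0 TEA buffer. qHTS titrations up to 57 µM; curves classified by quality.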
a7 integrin act: activators of alpha7 integrin expression for muscular dystrophy. 0.064% of 350,000 active. Potency, µM (titrated, usually from 38.3 µM), most hits filed as activators. AID 624291. alpha7betagal myoblasts, beta-gal FDG fluorescence, 48 h; also: nearly all actives have a fitted effect of over 60% in size
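Alpha7betagal+/- myoblasts (passage 13) were plated 16-24 hr, then exposed to compounds (1:260 dilution of DMSO stock) for 48 hours at 37C. After MPER lysis, β-galactosidase reporter activity was read as FDG fluorescence (ex 480/em 540) after 30 minutes.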
PKM2 act: activators of human pyruvate kinase M2 | 0.34% of 260,000 active | P14618 | purified PKM2, Kinase-Glo ATP luminescence, activation; response scale: 0% is enzyme alone, no compound | Potency, µM (titrated, usually from 57.5 µM), most hits filed as activators; also: nearly all actives have a fitted effect of over 55% in size
Target sequence (P14618 whole entry, looked up): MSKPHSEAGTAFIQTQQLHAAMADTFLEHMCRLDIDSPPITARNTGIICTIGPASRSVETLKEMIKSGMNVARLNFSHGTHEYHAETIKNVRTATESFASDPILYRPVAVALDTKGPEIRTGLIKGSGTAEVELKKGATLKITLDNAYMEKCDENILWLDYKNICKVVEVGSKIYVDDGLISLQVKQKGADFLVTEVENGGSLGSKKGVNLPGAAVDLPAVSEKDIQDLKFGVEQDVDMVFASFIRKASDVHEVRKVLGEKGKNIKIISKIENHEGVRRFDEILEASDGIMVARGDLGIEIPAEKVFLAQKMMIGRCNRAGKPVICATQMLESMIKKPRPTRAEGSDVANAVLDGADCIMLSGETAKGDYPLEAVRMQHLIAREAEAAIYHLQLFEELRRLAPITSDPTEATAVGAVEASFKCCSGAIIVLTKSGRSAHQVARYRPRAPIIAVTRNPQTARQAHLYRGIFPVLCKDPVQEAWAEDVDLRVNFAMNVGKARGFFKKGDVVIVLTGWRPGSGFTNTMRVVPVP
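Purified hPK-M2 (>95%) run at intermediate activity with 0.1 mM ADP and 0.5 mM PEP in 50 mM imidazole pH 7.2, KCl, MgCl2; 1 h room temperature. ATP formed read by Kinase-Glo luminescence; normalized to uninhibited and no-enzyme controls.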
A-T KAP1 phos: candidate therapy for ataxia-telangiectasia; AID 485349; 0.19% of 320,000 active; F2112 A-T fibroblasts, KAP-1 phosphorylation AlphaLISA; neocarzinostatin DNA damage 30 min before lysis; Potency, µM (series often up to 57.5 µM), actives largely listed as activators; also: nearly all actives have a fitted effect of over 45% in size
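hTERT-immortalized A-T patient fibroblasts (F2112), 500 cells/well in OPTI-MEM, 1% FBS, got compounds for 60 min, then NCS for 30 min at 37C. Lysates were then assayed for phospho-KAP-1 by AlphaLISA (anti-pKAP1 donor, anti-KAP1 acceptor beads), 6 hr at 25C.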
IL-2 act: activates IL-2 in a cell-based reporter assay; activation, % (series mostly up to about 46 µM); AID 652025; 0.065% of 360,000 active; IL-2 activation reporter assay, cell-based qHTS; stimulated with anti-CD3/CD4/CD28 beads; in transgenic mouse T cells; in the data active = activation above about 50%; inconclusive = mostly about 30% to 49%
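Unstimulated transgenic mouse T cells preincubated 60 min with compound, then stimulated with anti-CD3/anti-CD4-coated beads plus anti-CD28 for 18 h at 37 degrees C. IL-2 response read as EGFP and DsRed fluorescence by plate cytometry.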
TCR act: activators of T cell receptors; primary human leukocytes, anti-CD3, IL-2 HTRF, 48 h; Potency, µM (series often up to 9.22 µM), most hits filed as activators; 330,000 tested, under 10 active; AID 504894
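TCR engagement came from a-CD3 beads alone, with compounds added to primary human leukocytes for 48 hr. Secreted IL-2 bridged europium cryptate- and d2-labelled anti-IL-2 antibodies, giving FRET emission at 665nm after 320nm excitation.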
HeLa viability: HeLa cytotoxicity, CellTiter-Glo readout; shares compounds with PKM2 act; HeLa viability, CellTiter-Glo ATP luminescence, 24 h; activity change, negative = cytotoxicity, % at 57.5 µM; 230 tested, under 10 active; AID 1898
Hits are given with their value; – = inactive; ? = inconclusive; · = no result shown; [ ] = dose if it differs, or a comment. Unless noted, calls follow the shape of the dose curve; as a rule, active = well fitted curve in the direction sought with a large enough effect; inconclusive = small, poorly fitted or top-dose-only effect, or another doubt; inactive = no such curve, though single readings can be large; an effect the other way counts as inactive or inconclusive.

SMILES | Tb PFK block | a7 integrin act | PKM2 act | A-T KAP1 phos | IL-2 act | TCR act | others
CCO[C@@H]1OC(C(=O)N2CCN(C)CC2)=C[C@H](c2csc3ccccc23)[C@H]1CCCO | – | – | – | – | – | –
Cc1c(/C=N/NC(N)=O)c2ccccn2c1C(=O)c1ccc(F)cc1 | – | – | – | – | ? | –
CCN(CC)Cc1c(O)ccc2cc(-c3nc4ccccc4n3C)c(=O)oc12 | – | – | · | 22.4µM | – | –
CCCCS(=O)(=O)N1C2=NC(C(=O)OC)=C(C(=O)OC)[C@@H]3N(C)c4ccccc4[C@]23C[C@H]1C(=O)OC | · | · | –[11.5 µM] | · | · | ·
CC(C)c1ccc(NC(=O)Nc2nc(C(N)c3ccccc3)cs2)cc1 (configuration not stated) | · | · | · | · | – | ·
COc1ccc(F)cc1C(=O)C1CCCN(Cc2cccn2-c2cccnc2)C1 (configuration not stated) | – | – | 35µM | – | – | –
O=C(NCc1ccc(F)cc1)N1CCN(S(=O)(=O)c2ccccc2F)CC1 | – | – | 11.2µM | – | – | –
CCCCCCCCNC(=O)/C(C#N)=C/c1ccccc1[N+](=O)[O-] | – | – | – | 25.1µM | – | –
C=CCNC(=O)c1cc([N+](=O)[O-])cc2c(=O)[nH]c(Nc3ccc(Cl)c(Cl)c3)nc12 | · | · | – | · | · | ·
O=C1c2oc3ccccc3c(=O)c2C(c2cccc(Br)c2)N1Cc1ccco1 (configuration not stated) | – | – | 20µM | – | – | –
O=C(O)c1ccc(NS(=O)(=O)c2ccsc2C(=O)O)cc1 | · | · | – | · | · | ·
Cc1noc(/C=C/N(C)C)c1S(=O)(=O)N(C)Cc1ccc(F)cc1 | – | – | · | 32µM | – | –
COc1ccccc1-c1coc2c(CN3C(C)CCCC3C)c(O)ccc2c1=O (configuration not stated) | – | 2.24µM | – | – | – | ·
NS(=O)(=O)c1ccc(N2N=C(c3ccccc3)CC2c2cccc(Br)c2)cc1 (configuration not stated) | – | – | · | – | – | –
O=C(Cc1ccccc1)Nc1cccc(N2C(=O)C=CC2=O)c1 | ? | – | 2.8µM | – | – | –
CCOC(=O)c1cc2c(ccn2C)n1CC(=O)N1CCN(c2ccc(F)cc2)CC1 | – | – | – | – | – | –
S=C(c1ccc(-c2ccc(Br)cc2)o1)N1CCOCC1 | – | – | 12.6µM | – | – | –
COc1cc(-c2cc(-c3ccc(N)cc3)[nH]c(=O)c2C#N)cc(OC)c1OC | – | – | – | – | – | –
Nc1ccc(C(=O)Oc2ccc([N+](=O)[O-])cc2)cc1 | – | – | 40µM | – | – | –
CCOC(=O)c1c(CSc2ccsc2)n(C)c2cc(Br)c(O)c(CN(C)C)c12 | – | – | – | 8.9µM | – | –
CCOc1ccc(C(=O)N2CCN(Cc3ccccc3)CC2)cc1 | – | – | 5.62µM | – | – | – | HeLa viability=–
CC(C)c1cccc2cc3c(nc12)-c1cccc(=O)n1C3 | · | · | – | · | · | ·
COc1cccc(C2CN(c3ccc(F)cc3F)N=C2c2cccs2)c1OC (configuration not stated) | – | – | – | 28.2µM | – | –
CN=C(Nc1cccnc1)c1ccccc1 | – | – | · | – | – | –
N=c1n(CCN2CCCCC2)c2ccccc2n1CC(O)c1ccc(Cl)c(Cl)c1 (configuration not stated) | – | – | – | – | – | –
SMILES | Tb PFK block | a7 integrin act | PKM2 act | A-T KAP1 phos | IL-2 act | TCR act | others
Cc1ccccc1NC(=O)CSc1nnc(-c2ccco2)c(-c2ccco2)n1 | ? | – | – | – | – | –
Cc1cccc(OCc2nc(C#N)c(N3CCCC3)o2)c1 | – | 3.55µM | – | – | – | –
COC(=O)[C@@]1(Cc2ccccc2)[C@H]2c3cc(C(=O)N(C)C)n(Cc4cc(C)n(C)n4)c3C[C@H]2CN1C(=O)c1ccccc1 | · | · | – | · | · | ·
OC(C#Cc1ccccn1)c1cccs1 (configuration not stated) | – | – | ? | 14µM | – | –
O=C(NC1CCS(=O)(=O)C1)c1cc2c(=O)n3ccccc3nc2n1Cc1ccccc1 (configuration not stated) | · | – | · | · | – | ·
COC(=O)c1ccc(C(NC(=O)OCc2ccccc2)/C(F)=C/[C@@H](C)C(=O)NCCc2c[nH]c3ccc(OC)cc23)cc1 (some centres not stated) | · | · | – | · | · | ·
Cc1ccc(/C(N)=N/OC(=O)Cc2cccc3ccccc23)cc1 | – | – | 25µM | – | – | –
CCCCNc1nc(C)nc2c1nc(-c1ccccc1)n2C1CCN(Cc2ccccc2)C1 (configuration not stated) | · | · | – | · | · | ·
O=C(CSc1ccccc1)N1CCN(S(=O)(=O)c2ccccc2)CC1 | – | – | 2.8µM | – | – | –
O=C(CSc1ccc2ccccc2c1)N1CCN(c2ccc(O)cc2)CC1 | – | – | – | 25.1µM | – | –
CCCCc1nc2c(c3c1C[C@H](C)OC3)CN(C(=O)Nc1ccc(OC)cc1)CC2 | · | · | –[11.5 µM] | · | · | ·
COc1ccccc1NS(=O)(=O)c1cccc(NC(=O)c2[nH]c(C)c(C(C)=O)c2C)c1 | – | – | 12.6µM | – | – | –
CCN(CC)CCCn1c(-c2ccccc2)nc2c(N3CCOCC3)nc(C)nc21 | · | · | – | · | · | ·
Cc1noc(/C=C/N(C)C)c1S(=O)(=O)N(C)CC(=O)N1CCc2ccccc21 | – | – | – | – | – | –
CS(=O)(=O)N1CCN(C(=O)Cc2cccs2)CC1 | – | – | – | – | – | –
CCOC(=O)c1c(NC(=O)CN(CC)CC)sc2c1CCC2 | – | – | – | 22µM | – | –
CCCCC(=O)NC(=S)Nc1cccc(Cl)c1N1CCCCC1 | – | – | – | ? | – | –
COC(=O)[C@@]1(Cc2ccc(OC)cc2)[C@H]2c3cc(C(=O)N4CCCC4)n(Cc4nc5ccccc5[nH]4)c3C[C@H]2CN1C(=O)c1ccccc1 | · | · | – | · | · | ·
COC(=O)c1ccccc1NS(=O)(=O)c1ccc(O)c(C(=O)O)c1 | 38µM | – | – | – | – | –
Cc1nnc(NC(=O)C2CC(=O)N(Cc3ccccc3)C2)s1 (configuration not stated) | – | ? | – | – | – | –
